Data as given in PubChem BioAssay.
Calls of active or inactive are those of the source.

What was measured:
[1] = test system: Human papillomavirus type 1a protein E7 (residues 44-93); experiment: HPV1a E7 fragment binders on microarrays, primary screen, biochemical, small-molecule microarray, residues 44-93, 635 nm fluorescence (AID 1108); conditions: small-molecule microarray binding, fluorescence 635 nm; higher = more signal;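 further: E7 fragment applied at 1 µg/mL in TBST for 1 h at 4 C; score combines spot fluorescence with its signal to noise ratio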
[2] = modulators of HCV replicon luciferase signal, primary screen, HCV replication inhibitor project, Huh7 cells, luciferase reporter (AID 1109); conditions: 48 h, higher = more signal;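 further: huh7 hepatoma cells harbouring a luciferase neomycin HCV replicon reporter; luciferase luminescence as measure of HCV replicon replication; test concentration not given here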
[3] = target: Left-right determination factor 2 (Homo sapiens) (UniProt O00292); experiment: LEFTY2 binders on small-molecule microarrays, primary screen, biochemical, small-molecule microarray, 635 nm fluorescence scan (AID 1110); conditions: LEFTY2 binding, higher = more signal
Left-right determination factor 2 (Homo sapiens), sequence (O00292 whole entry, looked up): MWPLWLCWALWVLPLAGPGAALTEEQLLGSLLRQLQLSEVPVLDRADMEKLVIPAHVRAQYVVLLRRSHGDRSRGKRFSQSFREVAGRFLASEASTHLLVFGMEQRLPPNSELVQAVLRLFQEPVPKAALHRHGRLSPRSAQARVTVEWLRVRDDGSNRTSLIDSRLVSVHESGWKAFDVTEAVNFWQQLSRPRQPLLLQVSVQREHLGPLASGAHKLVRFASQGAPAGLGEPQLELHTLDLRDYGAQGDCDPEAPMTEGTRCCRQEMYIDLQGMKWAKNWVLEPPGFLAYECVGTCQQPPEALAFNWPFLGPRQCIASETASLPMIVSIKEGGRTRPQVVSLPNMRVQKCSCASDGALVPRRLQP

[4] = target: Calmodulin-1 (Homo sapiens) (UniProt P0DP23); experiment: CALM1 binders on microarrays, EGTA buffer, profiling panel, biochemical, small-molecule microarray, Cy5-labelled CALM1 (AID 1111); conditions: Cy5-CALM1 binding fluorescence, higher = more signal;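 further: labelled calmodulin applied in Tris saline Tween buffer holding calcium plus EGTA and DTT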
[5] = target: Calmodulin-1 (Homo sapiens) (UniProt P0DP23); experiment: calcium-bound CALM1 binders on microarrays, profiling panel, artefact control for SMM control-protein annotation, biochemical, small-molecule microarray, Cy5-labelled CALM1, plus calcium (AID 1112); conditions: Cy5-CALM1 binding fluorescence, higher = more signal;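 further: score merges spot fluorescence with signal to noise from triplicate slides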
[6] = small-molecule microarray binders of probe aWnt5a, primary screen, biochemical, biotinylated probe, 635/667 nm fluorescence (AID 1113); conditions: higher = more signal;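 further: score merges 667 nm fluorescence intensity with signal-to-noise per printed feature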
[7] = small-molecule microarray binders of probe aShh, primary screen, biochemical, biotinylated probe, 635/667 nm fluorescence (AID 1114); conditions: higher = more signal;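 further: probe is biotin-labelled aShh protein from a stem cell growth factor screen; measures binding of labelled protein to compounds printed on the slide; score merges feature fluorescence at 667 nm with signal-to-noise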
[8] = small-molecule microarray binders of probe aNog, primary screen, biochemical, biotinylated probe, 635/667 nm fluorescence (AID 1115); conditions: higher = more signal;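 further: probe is biotinylated aNog protein used at 0.15 µg/mL for 1 h at 4 C; z-score combines 667 nm fluorescence of each spot with its signal to noise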
[9] = target: Torsin-1A-interacting protein 1 (Homo sapiens) (UniProt Q5JTV8); experiment: LAP1 binders from COS7 cell lysate, primary screen, small-molecule microarray, 635/667 nm fluorescence (AID 1116); conditions: COS7-hLAP1 lysate binding, 635 nm fluorescence, higher = more signal
Torsin-1A-interacting protein 1 (Homo sapiens), sequence (Q5JTV8 whole entry, looked up): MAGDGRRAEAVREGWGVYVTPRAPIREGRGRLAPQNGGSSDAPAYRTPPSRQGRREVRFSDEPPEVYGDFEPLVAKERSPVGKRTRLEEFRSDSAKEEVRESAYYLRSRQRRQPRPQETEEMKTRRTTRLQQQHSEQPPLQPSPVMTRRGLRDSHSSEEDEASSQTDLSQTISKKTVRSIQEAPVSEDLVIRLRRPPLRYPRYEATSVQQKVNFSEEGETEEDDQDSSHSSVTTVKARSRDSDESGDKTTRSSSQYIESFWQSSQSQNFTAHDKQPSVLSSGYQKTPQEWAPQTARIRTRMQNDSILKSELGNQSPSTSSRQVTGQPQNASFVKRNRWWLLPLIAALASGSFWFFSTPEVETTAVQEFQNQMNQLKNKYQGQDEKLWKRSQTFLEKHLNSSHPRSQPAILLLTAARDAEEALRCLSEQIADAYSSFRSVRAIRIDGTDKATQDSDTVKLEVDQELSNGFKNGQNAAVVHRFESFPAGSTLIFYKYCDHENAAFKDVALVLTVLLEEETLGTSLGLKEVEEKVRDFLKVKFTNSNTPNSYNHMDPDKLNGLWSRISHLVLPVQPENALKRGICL

[10] = target: Alpha-bungarotoxin (Bungarus multicinctus) (UniProt P60615); experiment: alpha-bungarotoxin binders on microarray, profiling panel, artefact control for SMM control protein annotation, biochemical, small-molecule microarray, Alexa647 label, 635/667 nm fluorescence (AID 1117); conditions: alpha-BTX-A647 binding fluorescence, higher = more signal
Alpha-bungarotoxin (Bungarus multicinctus), sequence (P60615 whole entry, looked up): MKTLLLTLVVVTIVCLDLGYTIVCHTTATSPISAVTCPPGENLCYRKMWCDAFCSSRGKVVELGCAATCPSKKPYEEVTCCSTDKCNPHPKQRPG

Albumin (Bos taurus) = Albumin (Bos taurus) (UniProt P02769); experiment: bovine serum albumin binders on microarray, profiling panel, artefact control for SMM control protein annotation, biochemical, small-molecule microarray, Alexa647 label, 635/667 nm fluorescence (AID 1118); conditions: BSA-A647 binding, fluorescence 635 nm, higher = more signal;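 further: score merges 667 nm emission intensity and signal-to-noise per printed compound spot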
Albumin (Bos taurus), sequence (P02769 whole entry, looked up): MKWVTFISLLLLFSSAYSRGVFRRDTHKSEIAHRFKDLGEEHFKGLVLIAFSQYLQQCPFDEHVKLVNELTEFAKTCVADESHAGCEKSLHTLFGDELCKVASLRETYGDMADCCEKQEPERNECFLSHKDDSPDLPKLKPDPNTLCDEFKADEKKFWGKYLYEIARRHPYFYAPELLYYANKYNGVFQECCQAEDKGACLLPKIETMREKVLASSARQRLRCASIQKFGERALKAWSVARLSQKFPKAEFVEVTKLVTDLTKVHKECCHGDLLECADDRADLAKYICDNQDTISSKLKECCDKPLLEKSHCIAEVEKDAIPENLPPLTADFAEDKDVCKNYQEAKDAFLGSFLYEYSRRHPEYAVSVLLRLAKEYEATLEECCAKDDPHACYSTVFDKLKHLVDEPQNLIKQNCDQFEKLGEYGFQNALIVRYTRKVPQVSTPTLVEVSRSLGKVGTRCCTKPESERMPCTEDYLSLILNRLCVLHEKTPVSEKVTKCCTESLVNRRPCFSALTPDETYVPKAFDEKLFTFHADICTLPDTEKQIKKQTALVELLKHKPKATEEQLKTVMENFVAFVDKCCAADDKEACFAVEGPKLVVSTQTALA

[11] = small-molecule microarray binders of probe aXIP, primary screen, biochemical, NeuroSMM set, 635/667 nm fluorescence (AID 1119); conditions: higher = more signal, called active from +8 up or from −8 down;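 further: probe is the protein aXip251-270 applied at 1 µg/mL to compound-printed slides; binding of probe to printed compounds measured as 667 nm fluorescence plus signal to noise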
[12] = small-molecule binders of probe aNOTCH3, primary screen, biochemical, small-molecule microarray, 635/667 nm fluorescence (AID 1120); conditions: higher = more signal;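 further: probe is a biotin-tagged antibody raised against NOTCH3 rather than NOTCH3 protein; score merges spot fluorescence near 667 nm with spot signal to noise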
[13] = small-molecule binders of probe aNOTCH2, primary screen, biochemical, small-molecule microarray, 635/667 nm fluorescence (AID 1121); conditions: higher = more signal;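 further: score merges feature fluorescence read at 667 nm with its signal to noise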
[14] = target: Carbonic anhydrase 2 (Homo sapiens) (UniProt P00918); experiment: CAII small-molecule binders, profiling panel, biochemical, small-molecule microarray, Alexa647-labelled CAII (AID 1122); conditions: CAII-A647 binding fluorescence, higher = more signal
[15] = COS7 lysate on small-molecule microarray, probe aHis, 635 nm (AID 1123); conditions: COS7 cell lysate, fluorescence, higher = more signal;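 further: z-score combines 667nm fluorescence intensity with signal-to-noise per printed compound spot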
[16] = compound binding in COS7 lysate, probe aLAP1, primary screen, cell lysate, small-molecule microarray (AID 1124); conditions: probe aLAP1, fluorescence, higher = more signal;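 further: lysate comes from COS7 cells expressing LAP1 and is applied at 0.3 µg/mL; score merges spot fluorescence near 667 nm with signal-to-noise over triplicate slides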
Sam68 (KHDRBS1) = experiment: Sam68 small-molecule binders, primary screen, biochemical, small-molecule microarray, 635 nm fluorescence (AID 1125); conditions: small-molecule microarray binding, higher = more signal;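 further: score merges 667 nm channel intensity with signal to noise over triplicate slides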
[17] = test system: Chordin-like protein 2 (CHRDL2); experiment: CHRDL2 small-molecule binders, primary screen, biochemical, small-molecule microarray, 635 nm fluorescence (AID 1126); conditions: small-molecule microarray binding, fluorescence 635 nm; higher = more signal;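 further: printed compound slides probed with Chrdl2 protein at 4 µg/mL for 1 h at 4 C; score merges 667 nm emission intensity with signal to noise over three replicate slides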
[18] = target: Concanavalin-A (Canavalia ensiformis) (UniProt P02866); experiment: ConA small-molecule binders, primary screen, artefact control for SMM control protein annotation, biochemical, small-molecule microarray, Alexa647 label, 635 nm (AID 1127); conditions: ConA-A647 binding fluorescence, higher = more signal;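 further: z combines 667 nm emission intensity with signal-to-noise across three replicate slides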
Concanavalin-A (Canavalia ensiformis), sequence (P02866 whole entry, looked up): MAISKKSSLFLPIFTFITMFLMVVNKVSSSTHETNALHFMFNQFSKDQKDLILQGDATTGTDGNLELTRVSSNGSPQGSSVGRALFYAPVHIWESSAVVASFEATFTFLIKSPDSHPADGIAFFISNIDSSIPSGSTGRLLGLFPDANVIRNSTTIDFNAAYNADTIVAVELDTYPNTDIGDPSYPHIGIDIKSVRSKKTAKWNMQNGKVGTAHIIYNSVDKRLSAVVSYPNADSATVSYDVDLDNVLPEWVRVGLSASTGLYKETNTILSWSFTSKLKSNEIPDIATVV

Compound | composite z-score [1] | z-score [2] | composite z-score [3] | composite z-score [4] | composite z-score [5] | composite z-score [6] | composite z-score [7] | composite z-score [8] | composite z-score [9] | composite z-score [10] | composite z-score (Albumin (Bos taurus)) | composite Z-score [11] | composite z-score [12] | composite z-score [13] | composite z-score [14] | composite z-score [15] | composite z-score [16] | composite z-score (Sam68 (KHDRBS1)) | composite z-score [17] | composite z-score [18]
O=C1OCCC/C=C\[C@H]2OC34C=CCN(CCN5CCOCC5)C(=O)[C@H]3N(CCCCCO)C(=O)[C@@H]4C12 (stereo not given in full) | -0.827 | -0.953 | -1.37 | -0.725 | -1.26 | -0.226 | -0.147 | -0.356 | -0.849 | -0.918 | -1.22 | 1.39 (inactive) | -0.246 | -0.162 | 0.816 | -0.687 | -0.401 | -0.369 | -1.15 | -0.167
COC(=O)[C@@]1(Cc2ccc(OC)cc2)[C@H]2c3cc(C(=O)N(C)C)n(CCc4ccc(OC)c(Br)c4)c3C[C@H]2CN1C(=O)c1ccccc1 | 1.33 | -2.54 | -0.239 | 2.23 | 1.54 | 0.36 | 2.03 | 1.19 | 1.73 | 1.98 | 1.11 | -0.665 (inactive) | 0.831 | 0.395 | 0.718 | 2.9 | 0.482 | 1.29 | -1.11 | 1.2
CN1C2C=C(c3ccc(CO)cc3)C(C3C(=O)N(C(N)=O)C(=O)C32)C1c1cccs1 (stereo not given) | -0.232 | 0.374 | 0.217 | 0.45 | 0.47 | -0.156 | -0.0769 | 0.408 | 1.24 | -1.09 | -0.444 | 0.173 (inactive) | 0.0261 | -0.162 | 0.704 | 0.4 | -0.342 | 0.0726 | -0.934 | -0.0029
C=CCN1C(=O)[C@]2(O[C@H](CCn3cc(CCO)nn3)[C@@H]([Si](C)(C)c3ccc(OC)cc3)[C@@H]2C)c2cc(NC(=O)c3ccc(OC)cc3)ccc21 | 1.09 | -3.44 | 0.774 | 0.289 | 0.336 | -0.124 | 0.166 | 0.188 | 0.573 | 1.19 | 0.0645 | -0.624 (inactive) | 0.141 | -0.044 | 0.131 | 0.514 | -0.0812 | 1.3 | 0.782 | 1.08
COc1ccc([Si](C)(C)[C@H]2[C@H](CCO)O[C@@]3(C(=O)N(Cc4ccccc4)c4ccc(N5C(=O)c6cccc7cccc5c67)cc43)[C@@H]2C)cc1 | -0.137 | -4.5 | -0.681 | 0.793 | 0.906 | -0.124 | -0.0769 | 0.0936 | 0.461 | 0.524 | 0.151 | -0.229 (inactive) | -0.18 | -0.155 | 0.286 | 0.0609 | 1.06 | 0.143 | -0.966 | 0.386
